Pf growth 96h: inhibits malaria parasite growth, 96 h; P. falciparum luciferase reporter growth, 96 h; 320,000 tested, 6.9% active; Potency, µM (series often up to 28.7 µM), usual class: inhibitors; AID 504834
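P. falciparum expressing integrated firefly luciferase grown in erythrocytes (2% hematocrit, 0.05% parasitemia final) with compounds for 96 hours at 37 C, 5% CO2. Growth inhibition read as loss of luminescence after adding luciferase detection reagent.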
Pf growth 48h: inhibits P. falciparum growth in the first generation, 48 h | Potency, µM (top dose mostly 28.7 µM), most hits filed as inhibitors | P. falciparum luciferase growth in erythrocytes, 48 h | AID 504832 | 310,000 tested, 5.9% active
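Firefly luciferase activity from engineered P. falciparum reports growth; inhibitors lower the luminescent signal. Cultures contained 2% hematocrit erythrocytes at 0.1% final parasitemia.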
Marburg entry inh: inhibitors of Marburg virus binding or cell entry | Potency, µM (series often up to 37.8 µM), usual class: inhibitors | AID 540276 | 300,000 tested, 1.8% active | Marburg virus pseudotyped entry inhibition, cell reporter; calls by dose curve; tested in HEK293 cells
Cycloheximide cs: counter-screen for Shiga toxin inhibitors: cycloheximide protein synthesis inhibition. cell reporter, cycloheximide protein synthesis inhibition counterscreen. max response, %. 300,000 tested, 12% active. AID 2314; in the data active means max response mostly above about 13%, no sharp cut-off; inactive means mostly below about 14%; further: read at 38.3 µM for the half of the compounds with a filed dose
Lassa entry inh: blocks Lassa virus binding to or entry into cells | Lassa virus pseudotype entry inhibition, cell reporter | Potency, µM (top dose mostly 37.9 µM), hits mostly inhibitors | 300,000 tested, 1.2% active; calls by dose curve; tested in HEK293 cells; further: nearly all actives have a fitted effect of over 50% in size
Shiga inhibitor: blocks Shiga toxin action in Vero cells; Vero cells, Shiga toxin protein synthesis inhibition reporter; 290,000 tested, 9.2% active; inhibition, % at 38.7 µM; in the data active means inhibition mostly above about 28%, no sharp cut-off; inactive means mostly below about 43%
Numbers stand for hits; 0 = inactive; ? = inconclusive; - = no result shown; + = active, no number; ! = not active in a repeat; [ ] = remark or other dose. Hits are enriched below; roughly 19% of the tested compounds scored in any of these assays. Unless noted, the call rests on the fitted dose curve; in most records, active means well fitted inhibition curve with a large enough effect; inconclusive means small, poorly fitted or top-dose-only effect, or another doubt; inactive means no such curve, though single readings can be large or run the other way.

SMILES	Pf growth 96h	Pf growth 48h	Marburg entry inh	Cycloheximide cs	Lassa entry inh	Shiga inhibitor
O=C1NC(=O)C(=Cc2ccc(-c3ccc(Cl)cc3)o2)C(=O)N1	0	0	-	0	-	0
Cc1occc1C(=O)N=Nc1c(O)n(C)c2ccccc12	0	0	?	36	?	58
COc1ccc(CNc2ncccc2[N+](=O)[O-])cc1	0	0	?	26	0	52
CC1CCN(c2nc(CN3CCCCC3)nc3scc(-c4ccccc4)c23)CC1	1.5µM	2.3µM	?	0	?	0
CCN(CC)CCNC(=O)C(=O)NCC1OCCN1C(=O)c1ccc2c(c1)OCO2 (stereo not drawn)	0	0	0	0	0	0
c1ccc(Cn2nnc3c(N4CCc5ccccc5C4)ncnc32)cc1	0	?	0	0	0	0
Cc1ccsc1CN(C)C(=O)CN1C(=O)NC2(CCCc3ccccc32)C1=O (stereo not drawn)	11.7µM	?	-	-	-	-
Cc1cc(NC(=S)NC(=O)C2CC2)ccc1Br	0	0	0	51	0	128
CCOC(=O)c1cc2c(=O)c3ccccc3oc2nc1C	0	0	0	39.9	-	102.8
Cc1n[nH]c(C)c1CN(C)C(=O)c1cc(COc2ccc(F)c(F)c2)on1	0	0	0	0	0	0
CC(C)(C)C(=O)C(CO)(Oc1ccc(Cl)cc1)n1cncn1 (stereo not drawn)	?	?	0	0	0	0
CN(c1ccc(OCC(=O)N2CCN(C/C=C/c3ccccc3)CC2)cc1)S(=O)(=O)c1cccs1	?	9.3µM	-	0	-	0
O=C(Nc1ccccc1O)c1csc2c1CCCC2	0	?	0	35	?	98
O=C(c1cc(COc2c(F)cccc2F)on1)N1CCC(c2ccccc2Cl)C1 (stereo not drawn)	0	0	?	51	0	82
Fc1ccccc1-c1nnc2ccc3ccccc3n12	?	0	0	0	0	-
CCN1/C(=C2\C(=O)N(C)C(=S)N2C)C=Cc2cc(C)ccc21	0	3.7µM	0	0	0	0
C=CCc1cc(C=O)cc(OC)c1OCc1ccc(Cl)cc1	?	0	0	0	0	0
COC(=O)C1=C(c2ccccc2OCc2ccccc2)C[C@@H]2CC[C@H]1N2C(=O)NCc1ccc(F)cc1	?	9.3µM	-	-	-	-
COc1ccc(-n2cnc3sc(-c4ccccc4)cc3c2=O)cc1	0	0	?	43	?	0
CN(C)S(=O)(=O)c1cccc(NC(=S)NC2CCCCC2)c1	0	0	0	0	?	0
COc1ccc2c(c1)OC[C@H]1[C@H]2N2C(=O)CN(CCc3c[nH]c4ccccc34)C(=O)[C@@]2(C)[C@H]1c1ccccc1	4.65µM	11.7µM	-	-	-	-
O=C1OC(c2ccc(Cl)cc2)=C/C1=C/c1cccnc1	?	0	0	0	?	0
COCc1cc(=O)n2[nH]c(C)cc2n1	0	0	0	0	0	0
COc1ccc(C(=O)c2ccccc2)c(O)c1	15µM!	?	0	26	0	+
CN(CC(=O)Nc1ccc(F)c(F)c1F)C(=O)CCN1C(=O)C2CCCCC2C1=O (stereo not drawn)	0	0	0	-	0	-
SMILES	Pf growth 96h	Pf growth 48h	Marburg entry inh	Cycloheximide cs	Lassa entry inh	Shiga inhibitor
Cc1ccccc1C(=O)NC1CCN(Cc2nnnn2C(C)(C)C)CC1	0	0	-	0	-	0
COc1ccc(NC(=O)CN(C)CC(=O)NC(=O)NC2CCCCC2)cc1	0	0	-	-	-	-
Cc1ccccc1S(=O)(=O)Cc1ccc(C(=O)NC2CCC(C)CC2)o1 (stereo not drawn)	0	?	0	0	0	0
C#Cc1cccc(NC(=O)c2ccc3c(c2)C(=O)N(Cc2cccnc2)C3=O)c1	0	0	?	39	0	0
CCN(CC)c1ccc(-c2sc(Nc3ccccc3)n[n+]2-c2ccc(F)cc2)cc1	9.3µM	0	-	18	-	26
COc1ccc(CN2CC(=O)N(c3ccc(C)cc3C)C2=S)cc1OC	?	?	0	0	?	0
CCSC1=N/C(=C/c2ccsc2)C(=O)N1c1ccccc1	7.4µM	0	0	0	0	0
COc1cccc(/C=C/C(=O)Nc2ccc(OC)nc2)c1	0	0	0	30	?	88
Nc1nc(-c2cccs2)c(-c2cccs2)s1	0	-	-	0	-	0
COc1cc(Cl)ccc1OCc1cc(C(=O)NCC(C)c2ccccc2)no1 (stereo not drawn)	0	0	-	25	-	0
CN(C)C(=O)CSc1nnc(C23CC4CC(CC(C4)C2)C3)o1	-	0	?	15	?	0
CCC/C=N/Nc1nc2ccccc2s1	2.6µM	0	0	35	0	108
Cc1ccc(C)c(S(=O)(=O)NCc2ccc(C(=O)NCc3ccco3)cc2)c1	9.3µM	?	?	0	0	0
COc1ccc(CNC(=O)CCCn2nc(C)c([N+](=O)[O-])c2C)cc1OC	0	0	0	47.1	0	188.8
O=c1c2ccccc2nc(-c2ccco2)n1-c1nc2ccccc2s1	1µM	0	?	0	0	0
COc1ccc(CCN(C)Cc2ccc(OC)c(OCc3ccccc3)c2)cc1OC	10µM	?	18µM	0	0	0
COc1ccc(CC(=O)NCc2ccc3c(c2)CCN3C(C)=O)cc1OC	-	-	-	-	0	-
Cc1cc(C)nc(NC(=O)c2ccc(COc3ccccc3Cl)cc2)c1	9.3µM	0	?	0	?	0
Cc1ccc(NC(=O)Nc2nnc(-c3ccccc3)o2)cc1	0	0	0	51	0	77
COC(=O)C1=C(c2ccc3ccccc3c2)C[C@@H]2CC[C@H]1N2C(=O)NCC1CC1	?	3.3µM	-	-	-	-
CC(C)(C)c1ccc(-c2cc(N)n[nH]2)cc1	0	-	0	0	-	0
Cc1onc(-c2c(Cl)cccc2Cl)c1C(=O)Nc1nc(C(C)(C)C)cs1	10µM	?	?	0	?	0
c1ccc(Nc2nc(-c3ccccc3)nc3ccccc23)cc1	0	0	-	0	-	-
COc1ccc(CN2CC(=O)N(c3ccc(C)c(C)c3)C2=S)cc1OC	0	?	0	0	0	0
O=C(O)CCN1c2ccccc2Sc2ccccc21	0	0	-	0	-	0
SMILES	Pf growth 96h	Pf growth 48h	Marburg entry inh	Cycloheximide cs	Lassa entry inh	Shiga inhibitor
COc1ccccc1C(=O)Nc1c(C(=O)N(CCN(C)C)Cc2ccco2)oc2ccccc12	10µM	?	-	0	0	0
O=[N+]([O-])c1cccc2c([N+](=O)[O-])cccc12	5.9µM	0	-	-	-	-
O=C(O)CC1c2ccccc2CCN1C(=O)Nc1cc(Cl)ccc1Cl (stereo not drawn)	-	-	-	-	0	-
Cc1ccc([N+](=O)[O-])cc1N=C(c1ccc([N+](=O)[O-])cc1)N1CCOCC1	8.3µM	?	0	0	0	0
C=CCN(c1ccc(F)cc1)S(=O)(=O)c1cc(C(=O)OCC(=O)N(C)C2CCS(=O)(=O)C2)ccc1Cl (stereo not drawn)	0	?	-	0	-	0
Cc1ccc(C(C(=O)NCC2CCCO2)N(C(=O)c2snc(C(N)=O)c2N)c2ccccc2F)o1 (stereo not drawn)	0	?	?	0	0	0
Cc1ccc(C)c(OCc2cc(C(=O)N(C)Cc3ccccn3)no2)c1	?	0	-	29	-	49
COC(=O)COc1ccc2c(=O)c(-c3ccccc3OC)coc2c1	?	0	0	0	?	0
CCCOC(=O)c1ccc(Oc2c(-c3ccc(O)cc3O)n[nH]c2C)cc1	?	0	0	0	?	0

Source: PubChem
